{"source": "PubChem BioAssay AID1626", "about": "(SRMLSC, 2009)", "note": "Among all 220,000 compounds or so, about 2,000 (0.91%) were called active. Another 2% or so got no clear call; they are omitted. Only a sample is shown. Potency and affinity values are given separately. A number with no mark means an inactive call. No stated cut-off is given here; in the data, inconclusive means inhibition above about 80% without an active follow-up result; inactive means below that; test concentration not stated here."}
{"assay": "M. tuberculosis H37Rv growth inhibitors, H37Rv strain (AID 1626);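 further: bacteria incubated seven days before Alamar blue readout; 0% = bacteria only wells and 100% = bacteria with antibiotic wells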", "settings": "hits give high values, concentration not given here", "units": {"inhibition": "%"}}
{"smiles": "O=C(N/N=C/c1c(Cl)cccc1Cl)c1ccccc1F", "inhibition": 65.5}
{"smiles": "O=C(CNc1ccccc1)NN=C1CCCC1", "inhibition": -7.1}
{"smiles": "COc1cccc(CNC(=O)CCC2CCCN(C(=O)c3cscn3)C2)c1", "note": "(stereo unspecified)", "inhibition": -1.29}
{"smiles": "CCOC(=O)N1CCN(C(=O)Nc2ccc(NC(=O)N3CCN(C(=O)OCC)CC3)cc2)CC1", "inhibition": -0.49}
{"smiles": "COc1ccccc1/C=C/C(=O)N1CCOCC1", "inhibition": -12.7}
{"smiles": "O=C(NCCCN1CCOCC1)/C(=C/c1ccc(F)cc1)NC(=O)c1ccccc1", "inhibition": -5.09}
{"smiles": "CC1(C)NC(=O)N(CC(=O)Nc2cc(S(=O)(=O)N3CCOCC3)ccc2N2CCOCC2)C1=O", "inhibition": 0.65}
{"smiles": "C=CCNC(=O)NC(=O)COC(=O)[C@H](C)NS(=O)(=O)c1c(C)c(C)cc(C)c1C", "inhibition": 0.16}
{"smiles": "COC(=O)c1ccc(Cn2cnc3c(cnn3-c3ccc(C)c(C)c3)c2=O)o1", "inhibition": -9.12}
{"smiles": "COc1ccc2c(c1)CCCN2C(N)=O", "inhibition": -8.08}
{"smiles": "C=CCn1c(SCc2csc(-c3ccc(Cl)cc3)n2)nnc1-c1ccccc1OC", "inhibition": 7.93}
{"smiles": "C=CCn1c(SCC(=O)c2ccc(O)c(O)c2)nnc1-c1ccccc1OC", "inhibition": -2}
{"smiles": "COc1cc(NS(=O)(=O)c2ccc(NC(=O)NC3CCCCC3)cc2)nc(OC)n1", "inhibition": -5.16}
{"smiles": "Cc1cccc(C(=O)N2CCC(=O)N(C(COCc3cccc(Cl)c3)Cc3ccccc3)CC2)c1", "note": "(stereo unspecified)", "inhibition": -0.5}
{"smiles": "O=C(CCN1C(=O)C2CCCCC2C1=O)Nc1nc(-c2ccccc2)cs1", "note": "(stereo unspecified)", "inhibition": 6.05}
{"smiles": "O=C(CCN1C(=O)C2CCCCC2C1=O)Nc1ccc(F)c(F)c1F", "note": "(stereo unspecified)", "inhibition": -4.84}
{"smiles": "CCOC(=O)C1(CC2CCCCO2)CCN(C(=O)NCc2ccccc2)CC1", "note": "(stereo unspecified)", "inhibition": 4.64}
{"smiles": "COc1ccc(-c2cc(C(F)(F)F)nc(N3CCOCC3)n2)cc1", "inhibition": -0.92}
{"smiles": "c1ccc(-c2cnc(-c3ccccc3)nc2)cc1", "inhibition": -5.94}
{"smiles": "Nc1c(Cl)nc(-c2ccccc2)nc1Cl", "inhibition": 0.39}
{"smiles": "O=C(CCN1C(=O)C2C3C=CC(C3)C2C1=O)Nc1nccs1", "note": "(stereo unspecified)", "inhibition": -5.43}
{"smiles": "O=C1CNC(=S)N1CCc1ccc(Cl)cc1", "inhibition": -6.23}
{"smiles": "CCc1ccccc1NC(=O)CN(C)C(=O)CSc1nn(-c2ccc(F)cc2)c(=S)s1", "inhibition": -11.2}
{"smiles": "COc1ccc(-c2nc(C(F)(F)F)c(OC)o2)cc1OC", "inhibition": -0.95}
{"smiles": "O=C(Nc1ccc(F)cc1)N1CCN(C/C=C/c2ccccc2)CC1", "inhibition": -13}
{"smiles": "O=C(C1CCN(Cc2ccc(F)cc2)CC1)N1CCN(C/C=C/c2ccccc2)CC1", "inhibition": 5.92}
